# About 79,000 compounds went through this panel and 15% of them were active in at least one assay; those are over-represented in the sample as a whole. Unmarked numbers belong to inactive results. Calls of active or inactive are those of the source. Rule as the data show it: active = growth inhibition above about 70%; inactive = the rest.
# How the values were obtained:
# [1] = NCI Yeast Anticancer Drug Screen. Data for the rad52 strain (AID 147);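 also: 0% = growth of vehicle-treated control cultures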; settings: S. cerevisiae rad52 mutant growth inhibition, active compounds read high
# Outline: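 The repair-mutant yeast strain was incubated with compounds, then growth was read and inhibition derived relative to vehicle.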
# [2] = NCI Yeast Anticancer Drug Screen. Data for the rad50EPP+ strain (AID 151);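 also: 0% = growth of vehicle-treated control cultures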; settings: S. cerevisiae rad50 mutant strain, active compounds read high
# Outline: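 Vehicle-normalised growth inhibition; rad50EPP+ yeast strain, altered in DNA damage repair, compound-treated.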
# [3] = NCI Yeast Anticancer Drug Screen. Data for the mgt1 strain (AID 153); settings: S. cerevisiae mgt1 mutant growth inhibition, active compounds read high
# Outline: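 Vehicle-normalized growth inhibition is determined in mgt1 yeast, a strain selected for a defined alteration in DNA repair or cell cycle control.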
# [4] = NCI Yeast Anticancer Drug Screen. Data for the rad50 strain (AID 155);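 also: 0% = growth of vehicle-only cultures of the same strain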; settings: S. cerevisiae rad50 strain growth inhibition, active compounds read high
# Outline: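 Compounds were tested on a yeast strain with an engineered DNA damage repair alteration; the reported value is growth inhibition normalised to vehicle treatment.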
# [5] = NCI Yeast Anticancer Drug Screen. Data for the mec2-1 strain (AID 157); settings: S. cerevisiae mec2-1 strain, active compounds read high
# Outline: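 Mutant yeast (mec2-1) grown with compound; growth inhibition relative to vehicle control reported.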
# [6] = NCI Yeast Anticancer Drug Screen. Data for the rad14 strain (AID 159);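 also: 0% = growth of vehicle-treated control cultures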; settings: S. cerevisiae rad14 strain growth inhibition, active compounds read high
# Outline: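 Compound-treated yeast with a defined DNA-repair lesion; growth inhibition normalised to vehicle-treated cultures.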
# [7] = NCI Yeast Anticancer Drug Screen. Data for the sgs1 mgt1 strain (AID 161);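 also: 0% = growth of cultures given vehicle only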; settings: S. cerevisiae sgs1 mgt1 strain, active compounds read high
# Outline: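 Growth of a repair-deficient yeast mutant was monitored after compound treatment and expressed as inhibition relative to vehicle-treated cultures.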
# [8] = NCI Yeast Anticancer Drug Screen. Data for the CLN2oe strain (AID 163);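 also: 0% = growth of vehicle-only control cultures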; settings: S. cerevisiae CLN2oe strain, active compounds read high
# Outline: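 Compounds are applied to yeast harbouring a defined cell-cycle control change; reduced growth compared with vehicle-treated controls gives the value.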
# [9] = NCI Yeast Anticancer Drug Screen. Data for the cln2 rad14 strain (AID 165);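 also: 0% = growth equal to vehicle treated cultures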; settings: S. cerevisiae cln2 rad14 strain, active compounds read high
# Outline: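 Readout is yeast growth inhibition versus vehicle-treated controls, using a strain with cln2 and rad14 alterations exposed to compound.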
# [10] = NCI Yeast Anticancer Drug Screen. Data for the bub3 strain (AID 167); settings: S. cerevisiae bub3 mutant strain, active compounds read high
# Outline: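 Growth of a checkpoint-deficient yeast mutant is measured after compound exposure. Values represent inhibition relative to vehicle.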
# [11] = NCI Yeast Anticancer Drug Screen. Data for the wt2 strain (AID 169);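 also: 0% = growth of vehicle-treated yeast cultures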; settings: S. cerevisiae wt2 strain growth inhibition, active compounds read high
# Outline: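 Against vehicle-treated controls, the growth of yeast exposed to each compound was compared, and the inhibition was recorded.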
# [12] = NCI Yeast Anticancer Drug Screen. Data for the mlh1 strain (AID 171);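 also: 0% = growth of vehicle-treated control cultures of the same strain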; settings: S. cerevisiae mlh1 strain growth inhibition, active compounds read high
# Outline: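 Measured: yeast growth. Reference: vehicle-treated controls. Organism: strain with a defined alteration affecting DNA damage repair or cell cycle control, treated with compound.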
# [13] = NCI Yeast Anticancer Drug Screen. Data for the sgs1 strain (AID 173);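 also: 0% = growth of vehicle-only control cultures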; settings: S. cerevisiae sgs1 mutant, active compounds read high
# Outline: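 Each compound was added to cultures of the altered yeast strain. Growth was recorded, and inhibition was derived by comparison with vehicle controls.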
# [14] = NCI Yeast Anticancer Drug Screen. Data for the mlh1 rad18 strain (AID 175); settings: S. cerevisiae mlh1 rad18 strain growth inhibition, active compounds read high
# Outline: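 Genetically defined yeast (DNA repair-deficient) exposed to compounds; growth inhibition determined relative to vehicle.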
# [15] = NCI Yeast Anticancer Drug Screen. Data for the wt1 strain (AID 149);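 also: 0% = growth of vehicle-treated wt1 cultures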; settings: S. cerevisiae wt1 strain (SPY 50644) growth inhibition, active compounds read high
# Outline: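 Readout: yeast growth inhibition, normalised to vehicle controls, in the wt1 strain exposed to test compounds.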
# [16] = NCI Yeast Anticancer Drug Screen. Data for the rad18 strain (AID 177); settings: S. cerevisiae rad18 mutant growth inhibition, active compounds read high
# Outline: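 Vehicle-treated cultures served as the baseline for scoring compound-induced growth inhibition in DNA-repair-mutant yeast.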
# [17] = at 5.0 µM (retest, dose inferred, filed as 0.5)
# [18] = at 50.0 µM (retest, dose inferred, filed as 5.0)
smiles,measurement,setting,value
CN(C)Cc1cc(N=Nc2ccc(Cl)cc2)ccc1OC(=O)c1ccccc1,growth inhibition,[1]; at 1.2 µM,1%
same,growth inhibition,[1]; at 3.7 µM,3%
same,growth inhibition,[1]; at 11.0 µM,1%
same,growth inhibition,[1]; at 33.0 µM,7%
same,growth inhibition,[1]; at 100.0 µM,17%
same,growth inhibition,[2]; at 1.2 µM,4%
same,growth inhibition,[2]; at 3.7 µM,7%
same,growth inhibition,[2]; at 11.0 µM,20%
same,growth inhibition,[2]; at 33.0 µM,22%
same,growth inhibition,[2]; at 100.0 µM,41%
same,growth inhibition,[3]; at 1.2 µM,0%
same,growth inhibition,[3]; at 3.7 µM,1%
same,growth inhibition,[3]; at 11.0 µM,5%
same,growth inhibition,[3]; at 33.0 µM,48%
same,growth inhibition,[3]; at 100.0 µM,82% (active)
same,growth inhibition,[4]; at 1.2 µM,1%
same,growth inhibition,[4]; at 3.7 µM,1%
same,growth inhibition,[4]; [17],-10%
same,growth inhibition,[4]; at 11.0 µM,1%
same,growth inhibition,[4]; at 33.0 µM,5%
same,growth inhibition,[4]; [18],10%
same,growth inhibition,[4]; at 50.0 µM,90.3% (active)
same,growth inhibition,[4]; at 100.0 µM,11%
same,growth inhibition,[5]; at 1.2 µM,-3%
same,growth inhibition,[5]; at 3.7 µM,3%
same,growth inhibition,[5]; [17],-2%
same,growth inhibition,[5]; at 11.0 µM,-2%
same,growth inhibition,[5]; at 33.0 µM,3%
same,growth inhibition,[5]; [18],47%
same,growth inhibition,[5]; at 50.0 µM,97.2% (active)
same,growth inhibition,[5]; at 100.0 µM,42%
same,growth inhibition,[6]; at 1.2 µM,-1%
same,growth inhibition,[6]; at 3.7 µM,-2%
same,growth inhibition,[6]; at 11.0 µM,1%
same,growth inhibition,[6]; at 33.0 µM,14%
same,growth inhibition,[6]; at 100.0 µM,51%
same,growth inhibition,[7]; [17],38%
same,growth inhibition,[7]; [18],48%
same,growth inhibition,[7]; at 50.0 µM,98.3% (active)
same,growth inhibition,[8]; at 1.2 µM,3%
same,growth inhibition,[8]; at 3.7 µM,-1%
same,growth inhibition,[8]; at 11.0 µM,1%
same,growth inhibition,[8]; at 33.0 µM,0%
same,growth inhibition,[8]; at 100.0 µM,5%
same,growth inhibition,[9]; [17],-20%
same,growth inhibition,[9]; [18],51%
same,growth inhibition,[9]; at 50.0 µM,97% (active)
same,growth inhibition,[10]; at 1.2 µM,-2%
same,growth inhibition,[10]; at 3.7 µM,-2%
same,growth inhibition,[10]; [17],-15%
same,growth inhibition,[10]; at 11.0 µM,-4%
same,growth inhibition,[10]; at 33.0 µM,5%
same,growth inhibition,[10]; [18],54%
same,growth inhibition,[10]; at 50.0 µM,98.5% (active)
same,growth inhibition,[10]; at 100.0 µM,23%
same,growth inhibition,[11]; at 1.2 µM,1%
same,growth inhibition,[11]; at 3.7 µM,2%
same,growth inhibition,[11]; at 11.0 µM,6%
same,growth inhibition,[11]; at 33.0 µM,21%
same,growth inhibition,[11]; at 100.0 µM,52%
same,growth inhibition,[12]; at 1.2 µM,2%
same,growth inhibition,[12]; at 3.7 µM,2%
same,growth inhibition,[12]; at 11.0 µM,4%
same,growth inhibition,[12]; at 33.0 µM,31%
same,growth inhibition,[12]; at 100.0 µM,67%
same,growth inhibition,[13]; at 1.2 µM,0%
same,growth inhibition,[13]; at 3.7 µM,5%
same,growth inhibition,[13]; at 11.0 µM,9%
same,growth inhibition,[13]; at 33.0 µM,42%
same,growth inhibition,[13]; at 100.0 µM,74% (active)
same,growth inhibition,[14]; [17],-9%
same,growth inhibition,[14]; [18],61%
same,growth inhibition,[14]; at 50.0 µM,98.5% (active)
O=C1N=C2SC=C(NC(=S)Nc3ccccc3)N2NC12c1ccccc1-c1ccccc12,growth inhibition,[1]; at 1.2 µM,11%
same,growth inhibition,[1]; at 3.7 µM,12%
same,growth inhibition,[1]; at 11.0 µM,19%
same,growth inhibition,[1]; at 33.0 µM,46%
same,growth inhibition,[1]; at 100.0 µM,73% (active)
same,growth inhibition,[15]; at 1.2 µM,3%
same,growth inhibition,[15]; at 3.7 µM,3%
same,growth inhibition,[15]; at 11.0 µM,7%
same,growth inhibition,[15]; at 33.0 µM,38%
same,growth inhibition,[15]; at 100.0 µM,78% (active)
same,growth inhibition,[3]; at 1.2 µM,6%
same,growth inhibition,[3]; at 3.7 µM,6%
same,growth inhibition,[3]; at 11.0 µM,30%
same,growth inhibition,[3]; at 33.0 µM,77% (active)
same,growth inhibition,[3]; at 100.0 µM,88% (active)
same,growth inhibition,[4]; at 1.2 µM,6%
same,growth inhibition,[4]; at 3.7 µM,0%
same,growth inhibition,[4]; [17],1%
same,growth inhibition,[4]; at 11.0 µM,4%
same,growth inhibition,[4]; at 33.0 µM,49%
same,growth inhibition,[4]; [18],48%
same,growth inhibition,[4]; at 50.0 µM,78% (active)
same,growth inhibition,[4]; at 100.0 µM,76% (active)
same,growth inhibition,[5]; at 1.2 µM,15%
same,growth inhibition,[5]; at 3.7 µM,13%
same,growth inhibition,[5]; [17],-11%
same,growth inhibition,[5]; at 11.0 µM,22%
same,growth inhibition,[5]; at 33.0 µM,57%
same,growth inhibition,[5]; [18],8%
same,growth inhibition,[5]; at 50.0 µM,45.9%
same,growth inhibition,[5]; at 100.0 µM,81% (active)
same,growth inhibition,[6]; at 1.2 µM,10%
same,growth inhibition,[6]; at 3.7 µM,3%
same,growth inhibition,[6]; at 11.0 µM,14%
same,growth inhibition,[6]; at 33.0 µM,49%
same,growth inhibition,[6]; at 100.0 µM,84% (active)
same,growth inhibition,[8]; at 1.2 µM,12%
same,growth inhibition,[8]; at 3.7 µM,4%
same,growth inhibition,[8]; at 11.0 µM,13%
same,growth inhibition,[8]; at 33.0 µM,64%
same,growth inhibition,[8]; at 100.0 µM,76% (active)
same,growth inhibition,[9]; [17],-4%
same,growth inhibition,[9]; [18],15%
same,growth inhibition,[9]; at 50.0 µM,57.9%
same,growth inhibition,[10]; at 1.2 µM,10%
same,growth inhibition,[10]; at 3.7 µM,5%
same,growth inhibition,[10]; [17],-14%
same,growth inhibition,[10]; at 11.0 µM,11%
same,growth inhibition,[10]; at 33.0 µM,54%
same,growth inhibition,[10]; [18],46%
same,growth inhibition,[10]; at 50.0 µM,74.7% (active)
same,growth inhibition,[10]; at 100.0 µM,70% (active)
same,growth inhibition,[12]; at 1.2 µM,10%
same,growth inhibition,[12]; at 3.7 µM,8%
same,growth inhibition,[12]; at 11.0 µM,20%
same,growth inhibition,[12]; at 33.0 µM,59%
same,growth inhibition,[12]; at 100.0 µM,81% (active)
same,growth inhibition,[13]; at 1.2 µM,10%
same,growth inhibition,[13]; at 3.7 µM,15%
same,growth inhibition,[13]; at 11.0 µM,28%
same,growth inhibition,[13]; at 33.0 µM,81% (active)
same,growth inhibition,[13]; at 100.0 µM,90% (active)
same,growth inhibition,[14]; [17],-10%
same,growth inhibition,[14]; [18],41%
same,growth inhibition,[14]; at 50.0 µM,69.7%
same,growth inhibition,[16]; at 1.2 µM,14%
same,growth inhibition,[16]; at 3.7 µM,19%
same,growth inhibition,[16]; at 11.0 µM,24%
same,growth inhibition,[16]; at 33.0 µM,49%
same,growth inhibition,[16]; at 100.0 µM,77% (active)
